# High-throughput results (PubChem)
# IP6K1 inhibitor: blocks human inositol hexakisphosphate kinase 1. Q92551. IP6K1 kinase, ADP-Glo luminescence, 2 h; hits give low values. activity change, % (series mostly up to about 58 µM). 140,000 compounds, 0.81% hits. AID 1645851; in the data active = activity change below about -25%
# Target sequence (Q92551 whole entry, looked up): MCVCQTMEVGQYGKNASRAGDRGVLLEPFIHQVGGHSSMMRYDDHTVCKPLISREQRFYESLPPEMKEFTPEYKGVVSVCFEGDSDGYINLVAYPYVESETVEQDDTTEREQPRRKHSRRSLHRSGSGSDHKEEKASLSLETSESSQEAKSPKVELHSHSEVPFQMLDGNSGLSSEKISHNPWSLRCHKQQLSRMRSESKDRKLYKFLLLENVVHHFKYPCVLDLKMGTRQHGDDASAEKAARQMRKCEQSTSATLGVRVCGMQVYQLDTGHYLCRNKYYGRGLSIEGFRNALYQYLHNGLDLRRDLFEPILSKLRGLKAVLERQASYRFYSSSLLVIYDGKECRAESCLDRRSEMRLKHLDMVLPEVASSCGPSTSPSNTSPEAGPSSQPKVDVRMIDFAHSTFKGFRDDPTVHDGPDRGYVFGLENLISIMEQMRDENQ
#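 ADP-Glo luminescence measures ADP made by human IP6K1 during a 2 h RT reaction with ATP/IP6 (mix at 1.3 mM/130 uM); top library doses 57.5 and 19.1 uM final.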
# SNCA viab count: reduces viability of HEK-293 SNCA reporter cells | Potency, µM (titrated, usually from 57.1 µM), inactives show at the highest dose activity change, negative = cytotoxicity, most hits filed as cytotoxic | HEK-293-SNCA-luc viability, GF-AFC fluorescence, 24 h | 150,000 compounds, 0.12% hits;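 also: potency is read from the fitted curve at half-maximal effect; 0% = DMSO-treated cells and -100% = medium-only wells without cells; nearly all actives have a fitted effect of over 30% in size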
#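 HEK-293-SNCA-luc cells (1500/well) plated 24 h, then exposed 24 h to a dilution series; GF-AFC added 30 min at 37C, fluorescence 405/540 nm; normalised to medium-only and DMSO wells, Hill fit.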
# SNCA expr inh: inhibitors of alpha-synuclein (SNCA) gene expression; 140,000 compounds, 0.17% hits; AID 1671194; Potency, µM (series often up to 57.2 µM), without a hit: at the highest dose activity change, negative = inhibition, usual class: inhibitors; HEK-293 SNCA-luciferase knock-in, luminescence, 24 h;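 also: potency is read from the fitted curve at half-maximal effect; plate controls were DMSO cells for no effect and cell-free wells for full effect; nearly all actives have a fitted effect of over 45% in size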
# GPT2 inh: inhibitors of human GPT2 alanine aminotransferase | 100,000 compounds, 0.25% hits | Recombinant GPT2, coupled pyruvate oxidase/HRP Amplex Red fluorescence | Potency, µM (top dose mostly 57.7 µM), without a hit: top-dose activity change, negative = inhibition, hits mostly inhibitors | AID 1671188; also: potency is read from the fitted curve at half-maximal effect; nearly all actives have a fitted effect of over 60% in size
#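 Inhibition is scored from Amplex Red fluorescence generated when pyruvate oxidase and HRP act on pyruvate released by GPT2. Reactions contain 10ng/uL enzyme, 250uM a-KG and 2mM L-alanine and run 30 min at room temperature.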
# IP6K1 inh cnf: confirmation of human IP6K1 inhibitors; 1,200 compounds, 13% hits; recombinant IP6K1 kinase, ADP-Glo luminescence, 2 h; shares compounds with IP6K1 inhibitor; Potency, µM (highest dose often 49 µM), for the others: at the top dose activity change, negative = inhibition, actives largely listed as inhibitors; also: potency is read from the fitted curve at half-maximal effect; nearly all actives have a fitted effect of over 65% in size
# Active calls of the source: *; i = inactive; ? = inconclusive; · = no result given; ! = repeats disagree; [ ] = dose if it differs, or a comment. Sampled rows, rich in hits. Any-hit rate of the full collection: about 0.9%. Unless noted, calls follow the shape of the dose curve; as a rule, active = well fitted curve in the direction sought with a large enough effect; inconclusive = small, poorly fitted or top-dose-only effect, or another doubt; inactive = no such curve, though single readings can be large; an effect the other way counts as inactive or inconclusive. Unless noted, % is scaled to controls: 0 for no effect and ±100 for the full control effect.
SMILES,IP6K1 inhibitor,SNCA viab count,SNCA expr inh,GPT2 inh,others
COc1cccc2c1cc1c(=O)n(CC(=O)N3CCN(c4cccc(C)c4C)CC3)nc(C)n12,-25.8*,7.4%,-0.2%,·,IP6K1 inh cnf=9.6%
O=C(NCc1cccc(Cl)c1)c1cc2c(s1)-c1ccccc1OC2,-25.7*,12.5%,-9.0%,·,IP6K1 inh cnf=-13.6%
Cc1ccccc1OC(=O)c1nc(SCc2ccccc2F)ncc1Cl,-12.8,?,2.8%,·,
CCCCCNC(=O)C1CCCN(Cc2cccc(-c3ccsc3)c2)C1 (centres undefined),-1.3,·,·,·,
CCn1c2ccccc2c2cc(CN3CCN(Cc4ccc(OC)c(OC)c4)CC3)ccc21,-17.8,-9.1%,4.7%,·,
Cc1c(CN(C)CC2(O)CCCN(Cc3ccc(C(C)C)cc3)C2=O)cnn1C (centres undefined),-37.4*,2.9%,-5.8%,1.2%,IP6K1 inh cnf=-5.5%
COc1ccc2c(c1)c(C1=C(c3c[nH]c4ccccc34)C(=O)NC1=O)cn2CCCN(C)C,·,-21.4%,-12.0%,i,
COCCOC1CN(C2CCN(C(=O)c3ccco3)CC2)C12CCCCC2 (centres undefined),3.2,4.0%,-7.2%,-12.8%,
COCCCNc1nc(NCc2ccc(C)cc2)c2cnn(C)c2n1,-35.8*,-11.5%,-3.0%,·,IP6K1 inh cnf=-8.4%
O=C(Nc1noc2ccccc12)c1ccc(F)cc1,-48.4*,17.9%,-74.8%,·,IP6K1 inh cnf=?
O=C(CC1C(=O)NCCN1Cc1cccc(Oc2ccccc2)c1)NCc1ccco1 (centres undefined),11.1,-4.0%,?,2.8%,
CCOC(=O)C1CCN(C(=O)Cn2nc(C)n3c(cc4cc(C)ccc43)c2=O)CC1,-35.4*,-8.9%,-18.4%,·,IP6K1 inh cnf=-25.0%
COc1cncc(N2C[C@@H]3[C@H](C2)N(CCOc2ccccc2)C(=O)C(C)(C)[S+]3(=O)[O-])c1,4.2,-3.0%,3.0%,10µM*,
O=C(NC1CC1)c1cc(-c2ccsc2)c2nncn2n1,10.4,4.8%[87.6 µM],8.9%[87.6 µM],i,
Cc1ccc(NC(=O)CSCc2cnn(-c3ccccc3)c2-n2cccc2)c(C)c1,-27.5*,-4.2%,-27.5%,·,IP6K1 inh cnf=1.6%
CCC[C@H](NC(=O)C(C#N)=Cc1cccc(Br)n1)c1ccccc1,·,?,?,-8.2%,IP6K1 inh cnf=?
CCOC(=O)c1ccc(NC(=O)c2cc(=O)c3ccc(C)c(C)c3o2)cc1,-25.5*,-9.6%,13.2%,·,IP6K1 inh cnf=1.9%
O=C(Oc1ccccc1F)c1nc(SCc2ccc(F)cc2)ncc1Cl,-37.9*,7.1%,18.7%,·,IP6K1 inh cnf=-1.2%
O=C(O)CSc1cc(NS(=O)(=O)c2ccc(Br)cc2)c2ccccc2c1O,-75.6*,?,·,?,IP6K1 inh cnf=?
COc1ccc(OCC(O)CN2CCC(=O)N(CC3CC3)Cc3cc4c(cc32)OCO4)cc1 (centres undefined),10.3,·,·,·,
COc1cccc(-c2noc(CC3CCN(C(=O)COc4cccc(C)c4)CC3)n2)c1,-25.3*,-11.8%,-17.1%,0.4%,IP6K1 inh cnf=-17.8%
COc1ccc(NC(=O)c2c(NCc3ccc(N(C)C)cc3)sc3c2CCC3)cc1,-26.7*,-21.8%,29.1%,·,IP6K1 inh cnf=-11.1%
CN(C)c1ccc(C(=C2C=CC(=[N+](C)C)C=C2)c2ccccc2)cc1,-41.5*,-77.9%[23.9 µM],?,?,IP6K1 inh cnf=14.6µM*
CS(=O)(=O)N1CCC(OC2CCN(C(=O)Nc3cc(F)ccc3F)CC2)CC1,0.0,11.2%,-2.5%,i,
CC(C)CCNS(=O)(=O)c1ccc(N2CCCCS2(=O)=O)cc1,-30.1*,-1.9%,-15.9%,·,IP6K1 inh cnf=-15.9%
SMILES,IP6K1 inhibitor,SNCA viab count,SNCA expr inh,GPT2 inh,others
COc1ccc(OC(=O)c2nc(SCc3ccc(C)cc3)ncc2Cl)cc1,-28.2*,4.6%,6.1%,·,IP6K1 inh cnf=-2.7%
CCOc1ccc(CNC(=O)C2CCCN(c3nn4cc(-c5ccc(OC)cc5)nc4s3)C2)cc1 (centres undefined),-36.8*,-8.6%,80.1%,·,IP6K1 inh cnf=?
Cc1cc(C)c(CNC(=O)c2cc(-c3cnn(C)c3)cc3c2OCCN3C)c(=O)[nH]1,-20.7,-6.2%[87.6 µM],24.1%[87.6 µM],i,
CN(C)c1cc(=O)c2ccnc(-c3cccc(CO)c3)c2o1,-25.3*,-2.2%[87.6 µM],-20.4%[87.6 µM],i,IP6K1 inh cnf=-2.9%[92.2 µM]
CCCNC(=O)CN1CCN(c2ncc(NC(=O)c3ccc(Cl)cc3)cc2C(=O)O)CC1,-22.8,-3.4%,38.1%,·,
CNC(=O)[C@H]1CN(C(=O)c2ccc(SC)cc2)[C@]2(C)C(=O)N(CC3CC3)c3ccccc3[C@H]12,0.4,·,·,·,
Cc1cccc(-c2nnc(SCCC(=O)O)o2)c1,-37.3*,14.0%,?,·,IP6K1 inh cnf=?
N#C/C(=C\c1ccc(O)c(O)c1)C(=O)Nc1ccccc1,·,3.6%,108.7%,?,IP6K1 inh cnf=16.4µM*
Nc1ccc(O)c([N+](=O)[O-])c1,-28.0*,13.4%,153.2%,?,IP6K1 inh cnf=31.6µM*
O=C(Nc1cccc(-c2ccc(N3CCOCC3)nn2)c1)Nc1ccccc1F,-32.1*,-21.9%,-1.3%,i,IP6K1 inh cnf=?
Cc1ccc(-n2nc(CO)c(C(=O)NC(C)CCCc3ccccc3)n2)cc1 (centres undefined),-31.0*,-7.9%,40.4%,·,IP6K1 inh cnf=-18.5%
COc1ccc(NC(=O)c2c(NCc3cccc(OC)c3)sc3c2CCCC3)cc1,-1.4,5.2%,?,·,
CC(c1cccc(CN2CCC(CO)(CN3CCCC3)CC2)c1)N(C)C (centres undefined),3.6,-18.7%,2.4%,-0.6%,
O=C(CN1CCCc2nc(C3CC3)ncc2C1=O)NCc1ccccn1,-4.0,-14.2%,4.6%,i,
COc1ccc(NC(=O)CSc2n[nH]c(-c3ccccc3)n2)cc1Cl,-22.6,-9.0%,?,·,
CNC(=O)c1cc(C2CC2)nc2c1c(C1CCCN1[S+](=O)([O-])c1cccs1)nn2C (centres undefined),0.7,·,·,·,
O=C(NCCc1ccccc1F)c1ccc2nccn2c1,-2.5,-7.3%[87.6 µM],27.7%[87.6 µM],0.9%[88.5 µM],
CS(=O)(=O)N1CC2(CCN(C3CCCCC3)C2)Cc2ccccc21 (centres undefined),-7.4,-20.2%,-12.8%,i,
N#Cc1ccc(S(=O)(=O)N[C@H]2[C@H](O)[C@H](O)C[C@@H]2c2ccc(C(F)(F)F)cc2)cc1,2.9,-0.1%[87.6 µM],0.2%[87.6 µM],i,
COCCCn1c(=O)c(C(=O)NCCc2ccccc2)nc2cccnc21,9.5,-2.0%,-10.3%,-7.0%,
COc1ccc(-c2cccc(C(=O)N(C)Cc3ccccc3)c2)nn1,-0.8,·,·,·,
O=C(NCCNC(=O)c1ccc(-c2cncnc2)cc1)Nc1ccc(Cl)cc1,0.1,·,·,·,
